# From PubChem BioAssay (Tox21)
# Results filed as inconclusive are left out. Entries that show only a call come without a potency. Active and inactive are the calls of the source. Unless noted, the call rests on the fitted dose curve; in most records, active means well fitted curve in the direction sought with a large enough effect in the repeat runs; inconclusive means weak or mixed curves; inactive means no such curve, though single readings can be large; an effect the other way counts as inactive or inconclusive.
# Key:
# [1] = qHTS assay to identify small molecule antagonists of the glucocorticoid receptor (GR) signaling pathway - cell viability counter screen (AID 720693); further: nearly all actives have a fitted effect of over 55% in size
# [2] = qHTS assay for identifying genotoxic compounds that show differential cytotoxicity against isogenic chicken DT40 cell lines with known DNA damage response pathways - wild type cell line (AID 743012); further: nearly all actives have a fitted effect of over 60% in size
# Outline: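 Luminescent ATP viability signal (CellTiter-Glo, 30 min RT) recorded after wild type DT40 cells were incubated with compounds for 40 h at 37 C/5% CO2.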
# [3] = qHTS assay for identifying genotoxic compounds that show differential cytotoxicity against isogenic chicken DT40 cell lines with known DNA damage response pathways - Rad54/Ku70 mutant cell line (AID 743015); further: nearly all actives have a fitted effect of over 60% in size
# [4] = qHTS assay to identify small molecule antagonists of the androgen receptor (AR) signaling pathway - cell viability counter screen (AID 743033; further: nearly all actives have a fitted effect of over 45% in size)
# [5] = qHTS assay to identify small molecule antagonists of the androgen receptor (AR) signaling pathway using the MDA cell line - cell viability counter screen (AID 743041; further: nearly all actives have a fitted effect of over 45% in size)
# Outline: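 Cytotoxicity counter screen: MDA-kb2 AR-luc cells, compound + R1881, 16 h, 37C, 0% CO2; CellTiter-Fluor added at 15.5 h, fluorescence read after 30 min.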
# [6] = qHTS assay to identify small molecule antagonists of the thyroid receptor (TR) signaling pathway - cell viability counter screen (AID 743064); further: nearly all actives have a fitted effect of over 50% in size; further: potency means the concentration at half of the fitted maximal effect
# Outline: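 Viability of T3-stimulated (1 nM final) GH3.TRE-Luc cells is measured by CellTiter-Fluor fluorescence after 23.5 h compound exposure at 37 °C plus 30 min reagent incubation.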
# [7] = target: Estrogen receptor (Homo sapiens) (UniProt P03372); test: qHTS assay to identify small molecule antagonists of the estrogen receptor alpha (ER-alpha) signaling pathway (AID 743069; active means well fitted curve in the direction sought with a large enough effect in the signal ratio in the repeat runs, not every such curve was filed as active; the % refers to the signal ratio)
# Outline: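 Beta-lactamase FRET fluorescence is read after 2 hr at room temperature with LiveBLAzer B/G substrate. Before that, ER-alpha-bla HEK293 cells sit 4 hr after plating, then receive compound plus 17beta-estradiol and incubate 18 hr at 37C.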
# [8] = qHTS assay to identify small molecule antagonists of the estrogen receptor alpha (ER-alpha) signaling pathway - cell viability counter screen (AID 743074; calls by dose curve;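 further: HEK293 cells carrying ER-alpha-UAS-bla reporter stimulated with 17beta-estradiol; nearly all actives have a fitted effect of over 45% in size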)
# [9] = target: Estrogen receptor (Homo sapiens) (UniProt P03372); test: qHTS assay to identify small molecule agonists of the estrogen receptor alpha (ER-alpha) signaling pathway (AID 743075; calls by dose curve;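 further: HEK293 GripTite cells with ER-alpha and UAS-driven beta-lactamase reporter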)
# [10] = target: Estrogen receptor (Homo sapiens) (UniProt P03372); test: qHTS assay to identify small molecule agonists of the estrogen receptor alpha (ER-alpha) signaling pathway using the BG1 cell line (AID 743079); further: nearly all actives have a fitted effect of over 20% in size; further: potency means the concentration at half of the fitted maximal effect
# [11] = qHTS assay to identify small molecule antagonists of the estrogen receptor alpha (ER-alpha) signaling pathway using the BG1 cell line (AID 743080; calls by dose curve; further: series mostly up to about 70 µM; nearly all actives have a fitted effect of over 25% in size)
# Outline: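 Antagonist mode: compounds in DMSO were pinned onto BG1-Luc-4E2 cells alongside 17beta-estradiol agonist, incubated 21.5 h, and ERE-driven luciferase measured with ONE-Glo. Cytotoxicity was multiplexed using CellTiter-Fluor fluorescence.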
# [12] = qHTS assay to identify small molecule antagonists of the estrogen receptor alpha (ER-alpha) signaling pathway using the BG1 cell line - cell viability counter screen (AID 743081);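 further: compound given together with 17beta-estradiol as the ER stimulus; nearly all actives have a fitted effect of over 45% in size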; further: potency means the concentration at half of the fitted maximal effect
# Aromatase (Homo sapiens) = Aromatase (Homo sapiens) (UniProt P11511); test: qHTS assay to identify aromatase inhibitors (AID 743083); further: series mostly up to about 70 µM; nearly all actives have a fitted effect of over 55% in size
# [13] = qHTS assay to identify small molecule antagonists of the thyroid receptor (TR) signaling pathway (AID 743065); further: series mostly up to about 70 µM; nearly all actives have a fitted effect of over 55% in size
# Outline: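 GH3.TRE-Luc rat pituitary cells (two TREs driving luciferase) were dosed with compound, then stimulated with 1 nM T3 (final) for 23.5 h at 37 C. ONE-Glo luminescence was the read-out, with CellTiter-Fluor fluorescence as the cytotoxicity counter-screen.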
# [14] = tested on: thyroid hormone receptor (rat, GH3 cells); test: qHTS assay to identify small molecule agonists of the thyroid receptor (TR) signaling pathway (AID 743066; calls by dose curve)
# [15] = target: Androgen receptor (Homo sapiens) (UniProt P10275); test: qHTS assay to identify small molecule antagonists of the androgen receptor (AR) signaling pathway (AID 743035; active means well fitted inhibition curve with a large enough effect in the signal ratio in the repeat runs, not every such curve was filed as active; the % refers to the signal ratio)
# Outline: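 Quantitative HTS of the Tox21 10K library used HEK293 AR-UAS-bla cells stimulated with R1881 alongside compound for 16 h at 37C, followed by beta-lactamase FRET detection (LiveBLAzer B/G, 2 h, RT).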
# [16] = target: Androgen receptor (Homo sapiens) (UniProt P10275); test: qHTS assay to identify small molecule agonists of the androgen receptor (AR) signaling pathway (AID 743036; active means well fitted activation curve with a large enough effect in the signal ratio in the repeat runs, with a control signal flat, not every such curve was filed as active; the % refers to the signal ratio)
# Outline: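 Screening used 2,000 AR-bla HEK293 cells per well, treated 16 h at 37C with test compounds in DMSO alongside positive and DMSO-only controls; beta-lactamase activity was then read by LiveBLAzer B/G FRET fluorescence after 2 h at room temperature.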
# [17] = target: Androgen receptor (Homo sapiens) (UniProt P10275); test: qHTS assay to identify small molecule agonists of the androgen receptor (AR) signaling pathway using the MDA cell line (AID 743040; further: nearly all actives have a fitted effect of over 20% in size)
# Outline: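 Luciferase read-out, ONE-Glo, 30 min RT. Cells: MDA-kb2 AR-luc, MMTV promoter with AR and GR response elements. Compound exposure 16 h, 37C, 0% CO2, after 5 h pre-incubation. qHTS agonist mode.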
# [18] = target: Androgen receptor (Homo sapiens) (UniProt P10275); test: qHTS assay to identify small molecule antagonists of the androgen receptor (AR) signaling pathway using the MDA cell line (AID 743042; further: nearly all actives have a fitted effect of over 55% in size)
# Outline: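 MDA-kb2 breast carcinoma cells carrying MMTV-luciferase (AR/GR responsive) were co-treated with compounds and the agonist R1881 for 16 h at 37C. Inhibition read as ONE-Glo luminescence; CellTiter-Fluor fluorescence measured in parallel for cytotoxicity.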
# [19] = qHTS assay for identifying genotoxic compounds that show differential cytotoxicity against isogenic chicken DT40 cell lines with known DNA damage response pathways - Rev3 mutant cell line (AID 743014); further: nearly all actives have a fitted effect of over 55% in size
# Aromatase (Homo sapiens), sequence (P11511 whole entry, looked up): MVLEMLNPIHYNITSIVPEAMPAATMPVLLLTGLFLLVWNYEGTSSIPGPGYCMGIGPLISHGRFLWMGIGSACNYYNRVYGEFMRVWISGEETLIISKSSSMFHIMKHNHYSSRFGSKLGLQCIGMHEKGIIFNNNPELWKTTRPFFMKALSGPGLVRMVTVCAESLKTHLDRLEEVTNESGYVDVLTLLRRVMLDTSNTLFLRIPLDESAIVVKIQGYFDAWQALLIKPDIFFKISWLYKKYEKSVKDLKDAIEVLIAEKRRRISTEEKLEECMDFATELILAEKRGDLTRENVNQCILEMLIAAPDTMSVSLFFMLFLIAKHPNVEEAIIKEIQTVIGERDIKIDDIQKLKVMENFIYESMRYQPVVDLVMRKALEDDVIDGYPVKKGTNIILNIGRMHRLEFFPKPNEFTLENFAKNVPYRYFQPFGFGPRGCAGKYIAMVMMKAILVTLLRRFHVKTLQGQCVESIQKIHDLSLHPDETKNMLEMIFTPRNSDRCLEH
# Androgen receptor (Homo sapiens), sequence (P10275 whole entry, looked up): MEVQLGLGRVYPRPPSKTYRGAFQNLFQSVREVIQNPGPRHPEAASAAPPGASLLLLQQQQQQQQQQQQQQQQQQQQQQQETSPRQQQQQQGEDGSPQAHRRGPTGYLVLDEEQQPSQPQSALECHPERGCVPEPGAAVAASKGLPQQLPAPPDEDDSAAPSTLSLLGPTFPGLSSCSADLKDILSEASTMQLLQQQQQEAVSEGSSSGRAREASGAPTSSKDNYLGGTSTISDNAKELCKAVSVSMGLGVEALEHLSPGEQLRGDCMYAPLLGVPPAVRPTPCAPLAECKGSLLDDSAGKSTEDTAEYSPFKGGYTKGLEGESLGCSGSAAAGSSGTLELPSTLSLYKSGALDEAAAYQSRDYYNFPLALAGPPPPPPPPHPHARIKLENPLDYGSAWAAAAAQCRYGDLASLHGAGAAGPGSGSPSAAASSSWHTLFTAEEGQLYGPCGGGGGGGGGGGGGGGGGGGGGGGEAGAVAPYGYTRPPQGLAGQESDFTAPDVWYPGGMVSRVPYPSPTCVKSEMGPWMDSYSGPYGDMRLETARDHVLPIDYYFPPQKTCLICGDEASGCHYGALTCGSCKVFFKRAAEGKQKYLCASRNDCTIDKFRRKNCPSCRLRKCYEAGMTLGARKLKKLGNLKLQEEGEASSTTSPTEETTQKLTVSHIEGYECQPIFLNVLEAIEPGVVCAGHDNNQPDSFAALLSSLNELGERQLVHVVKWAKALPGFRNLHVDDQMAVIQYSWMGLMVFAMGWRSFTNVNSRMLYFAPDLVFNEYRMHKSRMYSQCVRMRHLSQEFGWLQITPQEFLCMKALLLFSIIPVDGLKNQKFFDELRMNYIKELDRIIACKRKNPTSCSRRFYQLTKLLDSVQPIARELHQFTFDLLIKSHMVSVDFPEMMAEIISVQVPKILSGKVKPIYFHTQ
# Estrogen receptor (Homo sapiens), sequence (P03372 whole entry, looked up): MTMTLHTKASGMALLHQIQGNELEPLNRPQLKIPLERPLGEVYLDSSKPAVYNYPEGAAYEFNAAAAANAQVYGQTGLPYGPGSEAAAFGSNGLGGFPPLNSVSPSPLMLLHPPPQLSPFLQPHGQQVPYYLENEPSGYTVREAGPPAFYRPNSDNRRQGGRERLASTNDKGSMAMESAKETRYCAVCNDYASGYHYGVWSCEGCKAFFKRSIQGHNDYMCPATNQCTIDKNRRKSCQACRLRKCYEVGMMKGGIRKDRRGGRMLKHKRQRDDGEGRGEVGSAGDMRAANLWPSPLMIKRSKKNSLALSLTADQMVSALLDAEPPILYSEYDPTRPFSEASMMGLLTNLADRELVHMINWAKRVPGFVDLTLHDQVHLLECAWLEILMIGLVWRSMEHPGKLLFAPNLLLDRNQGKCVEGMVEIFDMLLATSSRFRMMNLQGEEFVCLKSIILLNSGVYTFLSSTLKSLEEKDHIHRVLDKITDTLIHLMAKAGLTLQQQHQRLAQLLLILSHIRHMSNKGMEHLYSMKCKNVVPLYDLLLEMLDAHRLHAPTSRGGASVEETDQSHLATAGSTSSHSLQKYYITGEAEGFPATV
Compound,outcome [1],Potency [2],Potency [3],outcome [4],Potency [5],Potency [6],Potency [7],Potency [8],outcome [9],Potency [10],outcome [11],Potency [12],Potency (Aromatase (Homo sapiens)),Potency [13],outcome [14],Potency [15],outcome [16],Potency [17],outcome [18],Potency [19]
C[C@@H]1CN(c2c(F)c(N)c3c(=O)c(C(=O)O)cn(C4CC4)c3c2F)C[C@H](C)N1,inactive,inactive,inactive,inactive,inactive,inactive,inactive,inactive,inactive,inactive,inactive,inactive,inactive,–,–,–,–,–,–,–
CCOc1ccc2nc(N)sc2c1,inactive,inactive,–,inactive,inactive,inactive,inactive,inactive,inactive,4.29 µM (active),–,inactive,inactive,inactive,inactive,–,–,–,–,–
CCN(CC)CCNC(=O)COc1ccc(Cl)cc1,inactive,–,inactive,inactive,inactive,–,inactive,inactive,inactive,inactive,inactive,inactive,inactive,inactive,inactive,–,–,–,–,–
CC(C)c1ccccc1,inactive,–,inactive,–,–,inactive,inactive,inactive,inactive,inactive,inactive,inactive,–,inactive,inactive,inactive,inactive,inactive,inactive,–
CN(C)CCOc1ccccc1Cc1ccccc1,inactive,–,–,inactive,inactive,–,–,inactive,–,–,–,2.37 µM (active),inactive,–,inactive,–,–,–,–,inactive
CCC(=O)O[C@]1(C(=O)SCF)[C@H](C)C[C@H]2[C@@H]3C[C@H](F)C4=CC(=O)C=C[C@]4(C)[C@@]3(F)[C@@H](O)C[C@@]21C,inactive,–,–,inactive,inactive,inactive,–,inactive,inactive,inactive,–,inactive,inactive,inactive,inactive,–,–,–,–,inactive
COc1cc(N)c(Cl)cc1C(=O)NC1CCN(Cc2ccccc2)CC1,inactive,–,–,–,inactive,inactive,inactive,inactive,inactive,inactive,inactive,inactive,–,–,–,–,–,–,–,–
COc1ccc(Nc2ccc(OC)cc2)cc1,inactive,–,–,inactive,inactive,inactive,inactive,inactive,inactive,3.93 µM (active),–,inactive,inactive,inactive,inactive,–,–,–,–,–
O=C1C=CC(=O)O1,–,inactive,inactive,inactive,inactive,inactive,inactive,inactive,inactive,inactive,inactive,inactive,inactive,inactive,inactive,–,–,–,–,inactive
CO[Si](C)(C)OC,inactive,–,–,inactive,inactive,inactive,inactive,inactive,inactive,inactive,inactive,inactive,inactive,inactive,inactive,–,–,–,–,–
COC(=O)C(C)O (centres undefined),–,inactive,inactive,inactive,inactive,inactive,inactive,inactive,inactive,inactive,inactive,inactive,inactive,inactive,inactive,inactive,inactive,inactive,inactive,inactive
C=Cc1ccccc1,–,inactive,inactive,inactive,inactive,inactive,inactive,inactive,inactive,inactive,inactive,inactive,inactive,inactive,inactive,–,–,–,–,inactive
Oc1ccccc1C=NCc1ccccc1,inactive,–,–,inactive,inactive,inactive,–,inactive,–,–,–,inactive,inactive,–,inactive,–,–,–,–,inactive
Cc1cc2c(s1)Nc1ccccc1N=C2N1CCN(C)CC1,inactive,–,–,inactive,inactive,13.3 µM (active),inactive,inactive,inactive,inactive,inactive,inactive,inactive,–,inactive,–,–,–,–,–
O=C1N(c2ccccc2)c2ccccc2C1(Cc1ccncc1)Cc1ccncc1,inactive,–,–,inactive,inactive,inactive,inactive,–,inactive,inactive,inactive,inactive,inactive,inactive,inactive,–,–,–,–,–
CC1(O)CSC(C)(O)CS1 (centres undefined),inactive,–,–,inactive,inactive,inactive,inactive,inactive,inactive,inactive,inactive,inactive,inactive,inactive,inactive,inactive,inactive,inactive,inactive,–
O=C(O)[C@@H]1CSCN1,inactive,–,inactive,inactive,inactive,inactive,–,inactive,–,–,–,–,inactive,inactive,inactive,–,–,–,–,–
Cc1c[nH]c(=S)[nH]c1=O,inactive,–,–,–,–,inactive,inactive,inactive,inactive,inactive,inactive,inactive,–,inactive,inactive,–,–,–,–,–
CCCCCCCOC(=O)CCC,inactive,–,inactive,inactive,inactive,inactive,inactive,inactive,inactive,inactive,inactive,inactive,inactive,inactive,inactive,–,–,–,–,–
CN1C(=O)CC(c2ccccc2)C1=O (centres undefined),inactive,–,inactive,inactive,inactive,–,–,inactive,–,–,–,inactive,inactive,inactive,inactive,–,–,–,–,–
